Test results reported in the supplement of paper PMC8728848.
Many of the other results were omitted from the sample, so the strongest signals are more common in it than they were.

Key:
Test in all cases: glycan array binding signal (z-score within array); higher = stronger binding
Details in all cases: glycan notation: IUPAC condensed, linker removed
[1] = target: GlcNAc(b1-3)Gal(b1-4)GlcNAc(b1-3)Gal(b1-4)GlcNAc(b1-3)Gal(b1-4)GlcNAc(b1-2)[GlcNAc(b1-3)Gal(b1-4)GlcNAc(b1-3)Gal(b1-4)GlcNAc(b1-3)Gal(b1-4)GlcNAc(b1-6)]Man(a1-6)[GlcNAc(b1-3)Gal(b1-4)GlcNAc(b1-3)Gal(b1-4)GlcNAc(b1-3)Gal(b1-4)GlcNAc(b1-2)Man(a1-3)]Man(b1-4)GlcNAc(b1-4)[Fuc(a1-6)]GlcNAc
Outline: (§1)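 Negative Z-scores can be read as non-binding. The Z-score is calculated within each array and then averaged across arrays of one protein sequence at different concentrations or buffers and across linkers. Arrays, 3228 in all, were curated from the Consortium for Functional Glycomics database and kept only where the protein sequence was available.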

[2] = target: GlcNAc(b1-4)[GlcNAc(b1-6)]GalNAc
Outline: as §1

Kdn(a2-3)Gal(b1-3)GlcNAc = target: Kdn(a2-3)Gal(b1-3)GlcNAc
Outline: as §1

[3] = target: Man(a1-2)Man(a1-3)[Man(a1-2)Man(a1-6)]Man(a1-6)[Man(a1-2)Man(a1-2)Man(a1-3)]Man
Outline: as §1

[4] = target: Man(a1-2)Man(a1-6)[Man(a1-3)]Man(a1-6)[Man(a1-2)Man(a1-2)Man(a1-3)]Man
Outline: as §1

[5] = target: Neu5Ac(a2-3)Gal(b1-4)GlcNAc(b1-3)Gal(b1-3)GlcNAc
Outline: as §1

[6] = target: Neu5Ac(a2-3)Gal(b1-4)GlcNAc(b1-3)Gal(b1-4)GlcNAc
Outline: as §1

[7] = target: Neu5Ac(a2-3)Gal(b1-4)GlcNAc(b1-3)Gal(b1-4)GlcNAc(b1-3)GalNAc
Outline: as §1

Neu5Ac(a2-3)GalNAc = target: Neu5Ac(a2-3)GalNAc
Outline: as §1

[8] = target: Neu5Ac(a2-3)[GalNAc(b1-4)]Gal(b1-4)GlcNAc(b1-3)GalNAc
Outline: as §1

[9] = target: Neu5Ac(a2-3)[Neu5Ac(a2-6)]GalNAc
Outline: as §1

Neu5Ac(a2-6)Gal(b1-4)Glc = target: Neu5Ac(a2-6)Gal(b1-4)Glc
Outline: as §1

[10] = target: Neu5Ac(a2-6)Gal(b1-4)GlcNAc(b1-2)Man(a1-6)Man(b1-4)GlcNAc(b1-4)GlcNAc
Outline: as §1

[11] = target: Neu5Ac(a2-6)Gal(b1-4)GlcNAc(b1-2)Man(a1-6)[Gal(b1-4)GlcNAc(b1-2)Man(a1-3)]Man(b1-4)GlcNAc(b1-4)GlcNAc
Outline: as §1

[12] = target: Neu5Ac(a2-6)Gal(b1-4)GlcNAc(b1-3)Gal(b1-4)GlcNAc(b1-2)Man(a1-3)[Neu5Ac(a2-6)Gal(b1-4)GlcNAc(b1-3)Gal(b1-4)GlcNAc(b1-2)Man(a1-6)]GalNAc
Outline: as §1

[13] = target: Neu5Ac(a2-6)Gal(b1-4)GlcNAc(b1-3)Gal(b1-4)GlcNAc(b1-3)Gal(b1-4)GlcNAc
Outline: as §1

[14] = target: Neu5Ac(a2-6)Gal(b1-4)GlcNAc(b1-3)Gal(b1-4)GlcNAc(b1-3)Gal(b1-4)GlcNAc(b1-2)Man(a1-3)[Neu5Ac(a2-6)Gal(b1-4)GlcNAc(b1-3)Gal(b1-4)GlcNAc(b1-3)Gal(b1-4)GlcNAc(b1-2)Man(a1-6)]GalNAc
Outline: as §1

[15] = target: Neu5Ac(a2-6)Gal(b1-4)GlcNAc(b1-3)Gal(b1-4)GlcNAc(b1-6)[Gal(b1-3)]GalNAc
Outline: as §1

[16] = target: Neu5Ac(a2-8)Neu5Ac(a2-3)Gal(b1-3)GalNAc(b1-4)[Neu5Ac(a2-3)]Gal(b1-4)Glc
Outline: as §1

[17] = target: Neu5Ac(a2-8)Neu5Ac(a2-8)Neu5Ac
Outline: as §1

[18] = target: Neu5Ac(a2-8)Neu5Gc(a2-3)Gal(b1-4)GlcNAc
Outline: as §1

[19] = target: Neu5Gc(a2-8)Neu5Gc(a2-3)Gal(b1-4)GlcNAc
Outline: as §1

[20] = target: Neu5Gc(a2-8)Neu5Gc(a2-3)Gal(b1-4)GlcNAc(b1-3)Gal(b1-4)GlcNAc
Outline: as §1

B1: PX14375A-pdi-503-28-503 (Parabacteroides distasonis) (protein)
chain: PLGSPEAGDISEERQAFLRLTAVYSVMKDFRYTWSMQCFGDVLSNDATYSGSSNDAQTFTLLENYQYQADHTEILNKYRYSYQCINKANLFIRDMEMADDALFSKYDKEQMIGEAKFIRAYTYFELVKTFGGVPCYTGVLDLDHERLGRASVEEIYSVIEQDLNDAVSVLPKKSEVANYESSYAGRITKGAAIAMQTRIYLYEKKYDEVKKAFEKFQNECGGEYSLVAPEDYTWQFSLDGEHCSSSILEVNMYNSSTQSSYNVNNGNRHVLMSMPRNMTIGFGCAQPTQALADAYDAEGDVIRKKTTLLSTEEAIEIETAAKGDVAPVTDDRTGWYNRKLYLAPGQREENRGNNQPTNLRLIRLAEVYLNYAEACYFSGDIANAQKYLNEVRSHVNLAPKNHTGSQLFEDIMNERHLEFGMEGFRFFDVVRVGWGEKVFNGTKKAEFGAKTPFSAGAEVLPIPQTEIDISDGLITN
[1]
  glycan array binding signal (z-score): 0.489
[2]
  glycan array binding signal (z-score): 2.82
Kdn(a2-3)Gal(b1-3)GlcNAc
  glycan array binding signal (z-score): -0.519
[3]
  glycan array binding signal (z-score): 1.42
[4]
  glycan array binding signal (z-score): -0.437
[5]
  glycan array binding signal (z-score): -0.225
[6]
  glycan array binding signal (z-score): 0.104
[7]
  glycan array binding signal (z-score): -0.442
Neu5Ac(a2-3)GalNAc
  glycan array binding signal (z-score): -0.004
[8]
  glycan array binding signal (z-score): -1.13
[9]
  glycan array binding signal (z-score): 0.006
Neu5Ac(a2-6)Gal(b1-4)Glc
  glycan array binding signal (z-score): -0.412
[10]
  glycan array binding signal (z-score): -0.882
[11]
  glycan array binding signal (z-score): -0.819
[12]
  glycan array binding signal (z-score): 0.642
[13]
  glycan array binding signal (z-score): 0.319
[14]
  glycan array binding signal (z-score): 1.64
[15]
  glycan array binding signal (z-score): -0.493
[16]
  glycan array binding signal (z-score): -0.127
[17]
  glycan array binding signal (z-score): -0.278
[18]
  glycan array binding signal (z-score): 13.2
[19]
  glycan array binding signal (z-score): -0.736
[20]
  glycan array binding signal (z-score): -0.755
